# In PubChem BioAssay (NCATS):
# Results filed as inconclusive are left out. Values without a mark were called inactive. Calls of active or inactive are those of the source. The call rests on the fitted dose curve; in most records, active means well fitted inhibition curve with a large enough effect; inconclusive means small, poorly fitted or top-dose-only effect; inactive means flat fitted curve, though single readings scatter.
# Test system: CP268
# Test: qHTS profiling for inhibitors of Plasmodium falciparum proliferation (AID 504749); further: nearly all actives have a fitted effect of over 60% in size;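 on activity, negative = inhibition: 0% = DMSO vehicle and full inhibition = artemisinin control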
# Settings: P. falciparum in erythrocytes, SYBR Green DNA, 72 h; series mostly up to 28.7 µM; activity, negative = inhibition: at the top concentration
# In short: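 Three-day growth assay of blood-stage parasites in erythrocytes (0.3% parasitemia, 2.5% hematocrit) at 37 C, 5% CO2, quantified by SYBR Green DNA staining after overnight detergent lysis.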
# Potency means the concentration at half of the fitted maximal effect.
Structure (SMILES),"activity, negative = inhibition",Potency
CCCCC[C@H](O)/C=C/[C@H]1[C@H](O)CC(=O)[C@@H]1C/C=C\CCCC(=O)O,3.01%,–
C(=C\c1ccncc1)/c1ccccc1,-4.54%,–
O=C1N=C2SCCN2C(=O)C1Cc1ccc(Cl)cc1 (stereo unspecified),-5.82%,–
Cc1nc(NS(=O)(=O)c2ccc(N)cc2)nc(C)c1Br,-1.55%,–
O=c1[nH]c(=O)n([C@H]2C[C@H](O)[C@@H](CO)O2)cc1/C=C/Br,-4.25%,–
CC12CCC(C[N+](C)(CCC[N+](C)(C)C)C1)C2(C)C (stereo unspecified),6.91%,–
CC(C)NCC(O)COc1ccccc1-n1cccc1 (stereo unspecified),1.91%,–
F[Si-2](F)(F)(F)(F)F,1.39%,–
CN(Cc1ccccc1)Cc1ccccc1,-0.123%,–
O=[n+]1ccn([O-])c2ccccc21,-6.22%,–
OCC(O)CO,2.05%,–
CC(=O)NCCCS(=O)(=O)O,-0.0731%,–
CCN(CC)CCOc1ccc2nc(N(C)C)sc2c1,-4.65%,–
Cc1cccc(Nc2ncccc2C(=O)O)c1C,1.24%,–
CCCCC(CC)CCC(CC(C)C)OS(=O)(=O)O (stereo unspecified),3.06%,–
C[C@H](N)C(=O)N[C@@H](C)P(=O)(O)O,-9.78%,–

Structure (SMILES),"activity, negative = inhibition",Potency
CC(=O)Nc1ccc(NC(=S)NC(=O)c2ccc(C(C)(C)C)cc2)cc1,-1.8%,–
Cc1cc(-c2ccc(N=Nc3ccc4c(S(=O)(=O)O)cc(S(=O)(=O)O)c(N)c4c3O)c(C)c2)ccc1N=Nc1ccc2c(S(=O)(=O)O)cc(S(=O)(=O)O)c(N)c2c1O,-6.92%,–
CCC(C(=O)NC(N)=O)c1ccccc1 (stereo unspecified),6.84%,–
Cn1cc(NC(=O)c2cc(NC(=O)c3cc(NC=O)cn3C)cn2C)cc1C(=O)NCCC(=N)N,–,9.53 µM (active)
CCc1ncnc2cc(OC)c(OC)cc12,-1.29%,–
Cc1ncc(C[n+]2csc(CCO)c2C)c(N)n1,1.06% [at 12.8 µM],–
O[C@@H]([C@H](O)[C@H](O)CBr)[C@H](O)CBr,1.28%,–
O=[N+]([O-])c1c(Cl)cccc1-c1c[nH]cc1Cl,-9.47%,–
C[C@@](Cc1ccc(O)c(O)c1)(NN)C(=O)O,1.21%,–
CC(=O)Oc1cc(C(F)(F)F)ccc1C(=O)O,7.21% [at 12.8 µM],–
CCCCC,-0.511%,–
CCCCC[C@H](O)/C=C/[C@@H]1[C@H]2C/C(=C/CCCC(=O)O)O[C@H]2C[C@H]1O,-5.61%,–
C[Si](C)(C)O[Si](C)(C)C,1.34%,–
Cc1c(C)c2c(c(C)c1OC(=O)CCC(=O)O)CC[C@@](C)(CCC[C@H](C)CCC[C@H](C)CCCC(C)C)O2,10.6%,–
CCOC(=O)c1c[nH]c2cc(OCC(C)C)c(OCC(C)C)cc2c1=O,–,0.135 µM (active)
